Among the test systems are NCI-H23 lung; NCI-H226 lung; NCI-H322M lung; HOP-62 NSCLC; NCI-H460 lung; HOP-92 NSCLC; NCI-H522 lung; A549/ATCC NSCLC; 786-0 renal; COLO 205 colon; DU-145 prostate; K-562 leukemia; MALME-3M melanoma; MDA-MB-231 breast; RXF 393 renal; SF-268 CNS; SF-295 CNS; SF-539 CNS; UACC-257 melanoma; M14 melanoma.
Common to all, as to assay: NCI-60 one-dose screen, 48 h (100 = growth as untreated, 0 = no growth, -100 = all killed)
Holding throughout (conditions): 10 µM

Drawing on PubChem BioAssay (NCI), this text covers growth for 8 compounds.

This is part of a sample that, as a whole, favours compounds with a hit. Of some 83,000 tested, about 20% had one in any assay.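 A percent growth of 40 corresponds to 60% growth inhibition; 0 means no net growth; -100 means all cells died. Active threshold: below 10.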 Unmarked numbers belong to inactive results. The source made the active and inactive calls.

In the case of `NC1CCC(Nc2nc(NCc3ccc(-c4cccs4)nc3)c3ncn(C4CCCC4)c3n2)CC1` (stereo not given), the growth was -33.8% (active) with NCI-H23 lung; -9.23% (active) with NCI-H226 lung; 19% with NCI-H322M lung; -2.05% (active) with HOP-62 NSCLC; 3.28% (active) in the experiment with NCI-H460 lung; -13% (active) with HOP-92 NSCLC. Moreover, the growth is -52.6% (active) in the experiment on NCI-H522 lung; 4.31% (active) with A549/ATCC NSCLC; 0.15% (active) in the experiment on 786-0 renal; -51.4% (active) in the experiment on COLO 205 colon; 8.83% (active) in the experiment on DU-145 prostate; -6% (active) in the experiment on K-562 leukemia. For the same compound, the growth in the experiment with MALME-3M melanoma is -74.7% (active); in the experiment on MDA-MB-231 breast, -0.601% (active); with RXF 393 renal it was -50% (active); in the experiment on SF-268 CNS, -5.75% (active); in the experiment on SF-295 CNS it was 0.906% (active); in the experiment with SF-539 CNS, -56.7% (active). In addition, the results for the growth in the experiment on UACC-257 melanoma and with M14 melanoma were -74.6% (active) and -80.6% (active), respectively.
As to `N=C(N)c1ccc(-c2ccc(-c3ccccc3)s2)s1`, the growth in the experiment on NCI-H23 lung is 54.6%; in the experiment on NCI-H226 lung, -19.8% (active); in the experiment on NCI-H322M lung it was -86.2% (active); in the experiment on HOP-62 NSCLC it was -83.9% (active); with NCI-H460 lung it was -70% (active); in the experiment with HOP-92 NSCLC it was -37.8% (active). Also, the growth with NCI-H522 lung was -69.4% (active); in the experiment with A549/ATCC NSCLC it was -60.8% (active); in the experiment with 786-0 renal, -36.7% (active); in the experiment with COLO 205 colon, -96.3% (active); in the experiment on DU-145 prostate it was -93.8% (active); in the experiment with K-562 leukemia, -63.1% (active). The growth is -81.1% (active) with MALME-3M melanoma; -76.8% (active) with MDA-MB-231 breast; -93.2% (active) with RXF 393 renal; -56.6% (active) in the experiment on SF-268 CNS; -75.3% (active) with SF-295 CNS; -54.7% (active) with SF-539 CNS. Besides, the growth with UACC-257 melanoma is -59.9% (active); in the experiment on M14 melanoma, -68.9% (active).
As for `COc1cc(Nc2ccnc(N3CCN(c4ccnc5cc(Cl)ccc45)CC3)n2)cc(OC)c1`, the growth in the experiment on NCI-H23 lung was 9.65% (active); in the experiment with NCI-H226 lung, 9.15% (active); in the experiment on NCI-H322M lung, 23.2%; with HOP-62 NSCLC, 9.41% (active); with NCI-H460 lung, 6% (active); in the experiment on HOP-92 NSCLC, -16.6% (active). For the same compound, the growth in the experiment with NCI-H522 lung was -23.2% (active); in the experiment with A549/ATCC NSCLC, 7.47% (active); in the experiment with 786-0 renal it was -17.9% (active); in the experiment on COLO 205 colon it was -10.7% (active); with DU-145 prostate, 34.1%; in the experiment with K-562 leukemia, 2.73% (active). Also, the growth in the experiment on MALME-3M melanoma was -4.19% (active); in the experiment on MDA-MB-231 breast, 18.5%; in the experiment on RXF 393 renal it was -18.3% (active); in the experiment on SF-268 CNS, 27.7%; in the experiment on SF-295 CNS, -19.2% (active); in the experiment with SF-539 CNS, -22.1% (active). Besides, the growth in the experiment on UACC-257 melanoma is 1.09% (active); with M14 melanoma, -3.5% (active).
Regarding `CCOC(=O)c1sc(Nc2ncccn2)nc1-c1ccccn1`, the growth in the experiment on NCI-H23 lung was 84.4%; in the experiment with NCI-H226 lung it was 92.8%; in the experiment with NCI-H322M lung, 85%; in the experiment on HOP-62 NSCLC, 92%; in the experiment on NCI-H460 lung, 66.9%; in the experiment on HOP-92 NSCLC it was 97.5%. For the same compound, the growth in the experiment on NCI-H522 lung is 85.7%; in the experiment on A549/ATCC NSCLC it was 84.3%; with 786-0 renal, 97.9%; in the experiment on COLO 205 colon, 98.3%; in the experiment on DU-145 prostate, 92.3%; in the experiment with K-562 leukemia, 108%. Also, the growth in the experiment on MALME-3M melanoma was 107%; in the experiment on MDA-MB-231 breast, 86.7%; with RXF 393 renal, 104%; with SF-268 CNS, 80.6%; with SF-295 CNS, 84.2%; in the experiment on SF-539 CNS it was 99.3%. The growth in the experiment on UACC-257 melanoma is 100%; in the experiment with M14 melanoma, 81.9%.
In the case of `Cc1cnc(C=O)c2cccc([N+](=O)[O-])c12`, the growth in the experiment on NCI-H23 lung is 98.7%; in the experiment on NCI-H226 lung, 77.7%; in the experiment with NCI-H322M lung, 103%; in the experiment on HOP-62 NSCLC, 91.7%; in the experiment on NCI-H460 lung, 106%; with HOP-92 NSCLC, 61.2%. Moreover, the growth in the experiment with NCI-H522 lung is 96%; in the experiment on A549/ATCC NSCLC, 104%; in the experiment with 786-0 renal, 99.7%; with COLO 205 colon, 106%; in the experiment with DU-145 prostate, 92.3%; in the experiment on K-562 leukemia, 51.3%. Further, the growth with MALME-3M melanoma is 81.1%; with MDA-MB-231 breast, 93.4%; in the experiment on RXF 393 renal, 93.1%; in the experiment on SF-268 CNS it was 88.5%; in the experiment on SF-295 CNS it was 89.9%; in the experiment with SF-539 CNS, 90.1%. Also, the growth in the experiment on UACC-257 melanoma is 107%; in the experiment on M14 melanoma it was 95.9%.
`Cc1nc2cc(-n3c(-c4ccc(F)cc4)nc4ccccc4c3=O)ccc2n1Cc1ccccc1`: the growth with NCI-H23 lung is 42.1%; in the experiment on NCI-H226 lung, 3.55% (active); in the experiment with NCI-H322M lung, 38.2%; with HOP-62 NSCLC it was 45.1%; with NCI-H460 lung, -38.9% (active); in the experiment on HOP-92 NSCLC it was -15.6% (active). Moreover, the growth in the experiment on NCI-H522 lung was 44.5%; in the experiment with A549/ATCC NSCLC, -25.4% (active); with 786-0 renal, 7.98% (active); in the experiment on COLO 205 colon, 4.23% (active); in the experiment on DU-145 prostate it was 20.8%; with K-562 leukemia it was 8.27% (active). The growth with MALME-3M melanoma is -45.1% (active); with MDA-MB-231 breast, -25.5% (active); in the experiment on RXF 393 renal, -31.3% (active); in the experiment on SF-268 CNS it was 8.04% (active); in the experiment on SF-295 CNS it was 47.1%; with SF-539 CNS, -72.6% (active). The growth with UACC-257 melanoma was -18% (active); with M14 melanoma, 3.21% (active).
Turning to `COc1ccc(-c2nc(-c3nc4ccc(C)cc4[nH]3)c3ccccn23)cc1`, the growth was 69.3% in the experiment with NCI-H23 lung; 57.9% in the experiment with NCI-H226 lung; 50.3% in the experiment with NCI-H322M lung; 52% with HOP-62 NSCLC; 52.1% in the experiment with NCI-H460 lung; -2.51% (active) with HOP-92 NSCLC. The growth in the experiment with NCI-H522 lung is 38.8%; in the experiment on A549/ATCC NSCLC, 24.2%; with 786-0 renal, 78.3%; with COLO 205 colon, 61.1%; in the experiment on DU-145 prostate, 52.2%; in the experiment on K-562 leukemia, 20.4%. Also, the growth in the experiment with MALME-3M melanoma was 85.3%; with MDA-MB-231 breast, 32.9%; with RXF 393 renal it was 66.5%; with SF-268 CNS, 45%; in the experiment on SF-295 CNS, 8.6% (active); in the experiment on SF-539 CNS, 82.4%. The growth in the experiment on UACC-257 melanoma was 57.6%; in the experiment on M14 melanoma, 46.5%.
Turning to `Cc1ccc([P+](Cc2ccccc2)(c2ccccc2)c2ccccc2)cc1`, the growth with NCI-H23 lung was 12.4%; in the experiment with NCI-H226 lung it was 28.3%; in the experiment on NCI-H322M lung, 16.2%; in the experiment with HOP-62 NSCLC it was 23.7%; in the experiment with NCI-H460 lung it was 12.4%; with HOP-92 NSCLC, -25.3% (active). Also, the growth in the experiment on NCI-H522 lung was -21.6% (active); in the experiment with A549/ATCC NSCLC, 18.1%; in the experiment with 786-0 renal it was 21.3%; with COLO 205 colon, -68.9% (active); in the experiment on DU-145 prostate it was 32.3%; in the experiment with K-562 leukemia it was 2.63% (active). The growth in the experiment with MALME-3M melanoma is -10.8% (active); with MDA-MB-231 breast, 17.8%; in the experiment with RXF 393 renal, 45.7%; in the experiment on SF-268 CNS, 28.4%; in the experiment with SF-295 CNS it was -6.8% (active); in the experiment with SF-539 CNS, 23%. For the same compound, the growth was -28.6% (active) in the experiment with UACC-257 melanoma and 3.22% (active) in the experiment on M14 melanoma.
